Source: PubChem
This is a sample that favours compounds with a hit; in the whole collection about 3.1% have one here.
Casp7 inh: qHTS Assay for Allosteric/Competitive Inhibitors of Caspase-7; recombinant caspase-7, Ac-DEVD-AFC fluorescence rate; Potency, µM (series often up to 57.5 µM), for the others: at the top dose activity change, negative = inhibition, usual class: inhibitors; 0.02% of 75,000 active; AID 889, 2007; active means well fitted inhibition curve with a large enough effect in the main read-out, with a control signal flat, not every such curve was filed as active; inconclusive means small, poorly fitted or top-dose-only effect, or a change in a side signal; further: % of control where 0% means no effect
Bst PK mod: Pyruvate Kinase; purified pyruvate kinase, luminescence ATP production; ribose 5-phosphate activator present at AC10; 1.2% of 51,000 active; Potency, µM; AID 361, 2006; in the data active means potency below about 11 µM; inconclusive means mostly about 12 µM to 25 µM;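 the screen sought inhibitors and activators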;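 further: scaled between full activation by ribose 5 phosphate and full inhibition by luteolin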
Luciferase inh: qHTS Assay for Inhibitors of Firefly Luciferase; Luciferin 4-monooxygenase (Photinus pyralis), P08659; purified firefly luciferase, luminescence, 8 min; Potency, µM (series often up to 57.1 µM), for inactives: at the top dose activity change, negative = inhibition, hits mostly inhibitors; 2.2% of 72,000 active; further: on the % scale 0 is the no-effect control and ±100 the full control effect; nearly all actives have a fitted effect of over 40% in size
Target sequence (P08659 whole entry, looked up): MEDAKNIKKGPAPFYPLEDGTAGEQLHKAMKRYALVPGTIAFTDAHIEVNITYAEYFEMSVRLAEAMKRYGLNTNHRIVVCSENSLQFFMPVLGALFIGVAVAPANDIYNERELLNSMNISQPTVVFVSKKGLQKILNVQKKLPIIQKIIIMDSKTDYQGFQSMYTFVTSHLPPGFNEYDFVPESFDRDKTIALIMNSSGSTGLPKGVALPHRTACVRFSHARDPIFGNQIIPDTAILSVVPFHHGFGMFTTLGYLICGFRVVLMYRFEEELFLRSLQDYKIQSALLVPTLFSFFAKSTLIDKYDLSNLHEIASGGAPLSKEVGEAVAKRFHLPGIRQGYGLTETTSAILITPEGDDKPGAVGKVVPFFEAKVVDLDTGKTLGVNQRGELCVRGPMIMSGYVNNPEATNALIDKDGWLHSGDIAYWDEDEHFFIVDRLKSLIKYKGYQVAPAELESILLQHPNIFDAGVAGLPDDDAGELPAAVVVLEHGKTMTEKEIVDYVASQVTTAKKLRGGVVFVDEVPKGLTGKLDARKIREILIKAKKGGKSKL
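Substrate buffer containing 10 uM ATP (pH 7.2 imidazole, Mg2+, KCl, detergent, BSA) is dispensed, compound pinned in, then luciferase/luciferin detector mix added. After 8 min at ambient temperature, light output is measured.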
GBA activity: Glucocerebrosidase; Lysosomal acid glucosylceramidase (Homo sapiens), P04062; purified enzyme, resorufin glucoside fluorescence (screen aimed at inhibitors), 20 min; Potency, µM; 1.1% of 48,000 active; in the data active means potency below about 15 µM; inconclusive means mostly about 16 µM to 33 µM;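 further: the screen sought inhibitors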
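Compounds titrated against 0.2 nM normal enzyme, 30 uM resorufin beta-D-glucopyranoside substrate, citrate/phosphate buffer with taurocholate and tween-20, pH 5.9. Reaction ran 20 min at room temperature; fluorescence (Ex 548/Em 600) gave AC50.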
Casp1 inh: qHTS Assay for Allosteric/Competitive Inhibitors of Caspase-1. P29466. Caspase-1 enzyme, Ac-WEHD-AFC fluorogenic rate. Potency, µM (titrated, usually from 57.5 µM), inactives show at the highest dose activity change, negative = inhibition, hits mostly inhibitors. 0.03% of 75,000 active;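 further: plate controls were vehicle for no effect and no substrate for full effect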
Active calls of the source: *; [ ] = remark or other dose. Unless noted, the call rests on the fitted dose curve; in most records, active means well fitted inhibition curve with a large enough effect; inconclusive means small, poorly fitted or top-dose-only effect; inactive means flat fitted curve, though single readings scatter. Potency means the concentration at half of the fitted maximal effect.

Results for CCOC(=O)OCC1OC(C#Cc2ccccc2)C=CC1OC(=O)OCC (centres undefined) ?
Casp7 inh: -1%[11.5 µM]; Casp1 inh: inconclusive

How did Cc1nc2c(ccc3nc(NC(=O)c4ccc5c(c4)OCCO5)sc32)s1 do in these assays?
Casp7 inh: 0%; Bst PK mod: 0.29*; Luciferase inh: 0.79µM*; GBA activity: 7.4*; Casp1 inh: 1%

Results for COc1ccc2sc(NC(=O)CC(C)C)nc2c1 ?
Casp7 inh: 6%; Bst PK mod: inactive; Luciferase inh: 25µM*; GBA activity: >77; Casp1 inh: 2%

How did Oc1cc(CN2COc3ccccc32)c(O)cc1CNC1CCCCC1 do in these assays?
Casp7 inh: 0%[11.5 µM]; Luciferase inh: -10%[11.4 µM]; Casp1 inh: -10%[11.5 µM]

Results for COc1ccc2c(c1OC)C(Cc1ccccc1)N1CCc3cc4c(cc3C1C2)OCO4 (centres undefined) ?
Casp7 inh: -16%; Casp1 inh: -14%

Results for O=C(CCNc1ccccc1)c1ccc2c(c1)OCO2 ?
Casp7 inh: 2%; Luciferase inh: 16µM*; GBA activity: >77; Casp1 inh: -3%

What do the screens show for `COc1ccc2nc(/N=C\N(C)C)sc2c1`?
Casp7 inh: -1%; Luciferase inh: inconclusive; GBA activity: >77; Casp1 inh: 2%

What do the screens show for `CC(C)CCn1cnc2c(c1=O)c1nc3ccccc3nc1n2Cc1ccc2c(c1)OCO2`?
Casp7 inh: -4%; Bst PK mod: >57; Luciferase inh: 3%; GBA activity: 6.1*; Casp1 inh: -4%

What do the screens show for `CC(=O)N1CN(CCCn2ccnc2)Cc2c1sc1c2CCCC1`?
Casp7 inh: 2%; Bst PK mod: >57; Luciferase inh: 1%; GBA activity: inconclusive; Casp1 inh: -3%

Results for O=C(O)/C(=C\c1ccccc1)Cc1ccccc1 ?
Casp7 inh: 1%[11.5 µM]; Luciferase inh: -1%[11.4 µM]; Casp1 inh: 3%[11.5 µM]

Results for Cc1ccc(OCC(=O)Nc2cccc(-c3nnc(-c4ccccc4)o3)c2)cc1 ?
Casp7 inh: -2%; Bst PK mod: >57; Luciferase inh: -19%; GBA activity: 8.6*; Casp1 inh: -4%

How did CCN(CC)CCCNC(=O)c1ccc(-n2c(=O)c(=O)[nH]c3ccccc32)cc1 do in these assays?
Casp7 inh: -2%; Casp1 inh: 0%

How did c1ccc2c(c1)Cn1c-2nc2ccccc21 do in these assays?
Casp7 inh: -1%; Bst PK mod: inconclusive; Luciferase inh: 13µM*; GBA activity: inconclusive; Casp1 inh: -3%

Results for CCC(=O)Nc1ccc(NC(=O)c2ccccn2)cn1 ?
Casp7 inh: 7%; Luciferase inh: 40µM*; GBA activity: >77; Casp1 inh: 1%

What do the screens show for `O=C(Nc1cccnc1)Nc1ccc(Br)cc1Cl`?
Casp7 inh: -1%; Bst PK mod: >57; Luciferase inh: -3%; Casp1 inh: -1%

How did O=C(c1ccc(F)cc1)c1ccc(N2CCCC2)cc1 do in these assays?
Casp7 inh: inconclusive; Luciferase inh: -30%; Casp1 inh: inconclusive

Results for O=C(O)C(NS(=O)(=O)c1cccc2cccnc12)c1ccccc1 (centres undefined) ?
Casp7 inh: 3%; Luciferase inh: 1%; Casp1 inh: -2%

Results for COc1ccccc1Nc1nc(N)nc(CN2CCC(Cc3ccccc3)CC2)n1 ?
Casp7 inh: 0%; Bst PK mod: >57; Luciferase inh: 2%; GBA activity: 0.93*; Casp1 inh: 0%

How did O=C(O)C(Cc1ccccc1)Cc1ccccc1 do in these assays?
Casp7 inh: 0%[11.5 µM]; Luciferase inh: 1%[11.4 µM]; Casp1 inh: 1%[11.5 µM]

Results for CSCCNC(=O)c1ccc(C(C)(C)C)cc1 ?
Casp7 inh: -1%; Bst PK mod: inconclusive; Luciferase inh: 13µM*; GBA activity: >77; Casp1 inh: 1%

Results for COc1ccc(-c2cc(CCCC(=O)NCc3ccccn3)no2)cc1 ?
Casp7 inh: -1%; Luciferase inh: 10µM*; Casp1 inh: -4%

What do the screens show for `CN(Cc1cc(C(C)(C)C)cc(Br)c1O)Cc1cc(C(C)(C)C)cc(Br)c1O`?
Casp7 inh: -1%[11.5 µM]; Luciferase inh: 1%[11.4 µM]; Casp1 inh: 4%[11.5 µM]

What do the screens show for `O=C(O)C1CCN(c2nc(-c3ccccc3)nc3c2oc2ccccc23)CC1`?
Casp7 inh: 0%; Bst PK mod: 7.4*; Luciferase inh: 1%; GBA activity: inactive; Casp1 inh: -2%

What do the screens show for `O=C1c2ccccc2C(O)(O)[C@@]1(O)[C@]1(O)C(=O)c2ccccc2C1(O)O`?
Casp7 inh: -2%[11.5 µM]; Luciferase inh: 1%[11.4 µM]; Casp1 inh: -1%[11.5 µM]

How did CCC1CCc2c(sc(NC(=O)c3ccoc3C)c2C(N)=O)C1 (centres undefined) do in these assays?
Casp7 inh: -4%; Luciferase inh: 13µM*; GBA activity: >77; Casp1 inh: -17%

Results for NC(=O)C1=CN([C@@H]2O[C@@H](COP(=O)(O)OP(=O)(O)OC[C@@H]3O[C@H](n4cnc5c(N)ncnc54)[C@@H](OP(=O)(O)O)[C@@H]3O)[C@H](O)[C@@H]2O)C=CC1 ?
Casp7 inh: 0%; Luciferase inh: 2%; Casp1 inh: 2%

How did Cn1c(SCc2ccc(C#N)cc2Cl)nc2ccccc21 do in these assays?
Casp7 inh: -2%; Luciferase inh: 16µM*; Casp1 inh: -3%

Results for Cc1sc(NC(=O)c2cccs2)c(C(N)=O)c1C ?
Casp7 inh: -1%; Luciferase inh: 13µM*; Casp1 inh: -1%

What do the screens show for `CCn1c(SCC(=O)c2ccc3c(c2)OCCO3)nnc1-c1ccco1`?
Casp7 inh: -2%; Luciferase inh: 16µM*; GBA activity: >77; Casp1 inh: 0%

What do the screens show for `CCN1CCN(C(=O)c2cc3c(=O)n4ccccc4nc3n2Cc2ccccc2)CC1`?
Casp7 inh: -1%; Bst PK mod: inconclusive; Luciferase inh: 7.9µM*; GBA activity: >77; Casp1 inh: -1%

Results for O=C(OCC(=O)c1ccccc1Br)c1ccccn1 ?
Casp7 inh: 0%; Luciferase inh: 13µM*; GBA activity: >77; Casp1 inh: 9%

What do the screens show for `O=S(=O)(c1cccc2nsnc12)N1CCCC1`?
Casp7 inh: 0%; Luciferase inh: 1%; GBA activity: >77; Casp1 inh: -1%

What do the screens show for `N#Cc1c(/N=C/c2ccco2)sc2c1CCC2`?
Casp7 inh: -2%; Luciferase inh: 2.5µM*; GBA activity: >77; Casp1 inh: 2%

What do the screens show for `Cc1ccc2[nH]c3c(NCCN4CCOCC4)ncnc3c2c1`?
Luciferase inh: -3%[25.5 µM]

How did CCOc1ccc(Nc2cc(C)nc(-n3nc(C)cc3C)n2)cc1 do in these assays?
Casp7 inh: -2%; Bst PK mod: 6.3*; Luciferase inh: 1%; GBA activity: >77; Casp1 inh: -2%
